From PubChem BioAssay AID1159580 (chemical genetic matrix, 2015)
The whole screen tested about 5,500 compounds, of which about 2,000 (36%) were called active. Not shown: some 18% with an inconclusive outcome. This is one part of the list. A number with no mark means an inactive call. Rule as the data show it: active = normalized growth mostly below about 0.91 (no sharp cut-off); inconclusive = no clear call, values can overlap the other calls; inactive = mostly above about 0.92.

Test: chemical genetic growth profiling, strain panel (AID 1159580);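 also: tested at 20 µM; growth read once vehicle control cultures reached saturation at 30 °C; 1 = growth at the plate median or of vehicle wells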
Conditions: growth OD

Nc1ccc(N=Nc2ccccc2)c(N)n1
normalized growth (S. cerevisiae deletion strains, locus YJR075W, strain HOC1, stronger effect = lower value): 0.991
normalized growth (S. cerevisiae deletion strains, locus YKL009W, strain mrt4, stronger effect = lower value): 0.933
normalized growth (S. cerevisiae deletion strains, locus YKL068W, stronger effect = lower value): 1.02
normalized growth (S. cerevisiae deletion strains, locus YKL085W, strain MDH1 (second series), stronger effect = lower value): 1.01
normalized growth (S. cerevisiae deletion strains, locus YKL085W, strain MDH1, stronger effect = lower value): 1.01
normalized growth (S. cerevisiae deletion strains, locus YKL160W, strain elf1, stronger effect = lower value): 0.772 (active)
normalized growth (S. cerevisiae deletion strains, locus YKL190W, strain CNB1, stronger effect = lower value): 1
normalized growth (S. cerevisiae deletion strains, locus YKR001C, strain vps1, stronger effect = lower value): 0.885 (active)
normalized growth (S. cerevisiae deletion strains, locus YKR026C, strain gcn3, stronger effect = lower value): 0.969
normalized growth (S. cerevisiae deletion strains, locus YKR091W, strain srl3, stronger effect = lower value): 0.959
normalized growth (S. cerevisiae deletion strains, locus YLL001W, strain dnm1, stronger effect = lower value): 0.8 (active)
normalized growth (S. cerevisiae deletion strains, locus YLL026W, stronger effect = lower value): 0.825 (active)
normalized growth (S. cerevisiae deletion strains, locus YLL041C, strain sdh2, stronger effect = lower value): 0.896 (active)
normalized growth (S. cerevisiae deletion strains, locus YLR027C, strain aat2, stronger effect = lower value): 0.802 (active)
normalized growth (S. cerevisiae deletion strains, locus YLR039C, strain RIC1, stronger effect = lower value): 0.596 (active)
normalized growth (S. cerevisiae deletion strains, locus YLR058C, strain SHM2, stronger effect = lower value): 1
normalized growth (S. cerevisiae deletion strains, locus YLR102C, strain apc9, stronger effect = lower value): 1.02
normalized growth (S. cerevisiae deletion strains, locus YLR113W, strain HOG1, stronger effect = lower value): 0.997
normalized growth (S. cerevisiae deletion strains, locus YLR221C, strain rsa3, stronger effect = lower value): 0.7 (active)
normalized growth (S. cerevisiae deletion strains, locus YLR258W, strain gsy2, stronger effect = lower value): 0.771 (active)
normalized growth (S. cerevisiae deletion strains, locus YLR262C, strain YPT6 (second series), stronger effect = lower value): 0.351 (active)
normalized growth (S. cerevisiae deletion strains, locus YLR262C, strain YPT6, stronger effect = lower value): 0.574 (active)
normalized growth (S. cerevisiae deletion strains, locus YLR268W, strain sec22, stronger effect = lower value): 0.982
normalized growth (S. cerevisiae deletion strains, locus YLR320W, strain mms22, stronger effect = lower value): 0.429 (active)
normalized growth (S. cerevisiae deletion strains, locus YLR330W, strain CHS5, stronger effect = lower value): 0.992
normalized growth (S. cerevisiae deletion strains, locus YLR342W, strain FKS1 (second series), stronger effect = lower value): 0.916
normalized growth (S. cerevisiae deletion strains, locus YLR342W, strain FKS1, stronger effect = lower value): 0.861 (active)
normalized growth (S. cerevisiae deletion strains, locus YLR357W, strain rsc2, stronger effect = lower value): 1.04
normalized growth (S. cerevisiae deletion strains, locus YLR370C, strain arc18, stronger effect = lower value): 0.946
normalized growth (S. cerevisiae deletion strains, locus YLR371W, strain rom2, stronger effect = lower value): 1.03
normalized growth (S. cerevisiae deletion strains, locus YLR384C, strain iki3, stronger effect = lower value): 0.972
normalized growth (S. cerevisiae deletion strains, locus YLR418C, strain cdc73, stronger effect = lower value): 0.881
normalized growth (S. cerevisiae deletion strains, locus YML016C, strain PPZ1, stronger effect = lower value): 0.987
normalized growth (S. cerevisiae deletion strains, locus YML032C, strain rad52, stronger effect = lower value): 0.938
normalized growth (S. cerevisiae deletion strains, locus YML120C, strain ndi1, stronger effect = lower value): 0.79 (active)
normalized growth (S. cerevisiae deletion strains, locus YML124C, strain tub3, stronger effect = lower value): 1.02
normalized growth (S. cerevisiae deletion strains, locus YMR058W, strain fet3, stronger effect = lower value): 0.716 (active)
normalized growth (S. cerevisiae deletion strains, locus YMR078C, strain ctf18, stronger effect = lower value): 1.01
normalized growth (S. cerevisiae deletion strains, locus YMR125W, strain sto1, stronger effect = lower value): 0.962
normalized growth (S. cerevisiae deletion strains, locus YMR129W, stronger effect = lower value): 0.978
normalized growth (S. cerevisiae deletion strains, locus YMR205C, strain PFK2, stronger effect = lower value): 0.568 (active)
normalized growth (S. cerevisiae deletion strains, locus YMR223W, strain ubp8, stronger effect = lower value): 0.92
normalized growth (S. cerevisiae deletion strains, locus YMR231W, strain pep5, stronger effect = lower value): 0.971
normalized growth (S. cerevisiae deletion strains, locus YMR263W, strain SAP30, stronger effect = lower value): 0.927
normalized growth (S. cerevisiae deletion strains, locus YMR307W, strain GAS1, stronger effect = lower value): 1.21
normalized growth (S. cerevisiae deletion strains, locus YNL067W, strain RPL9B, stronger effect = lower value): 0.922
normalized growth (S. cerevisiae deletion strains, locus YNL071W, strain lat1, stronger effect = lower value): 0.261 (active)
normalized growth (S. cerevisiae deletion strains, locus YNL128W, strain TEP1, stronger effect = lower value): 0.966
normalized growth (S. cerevisiae deletion strains, locus YNL153C, strain GIM3, stronger effect = lower value): 0.975
normalized growth (S. cerevisiae deletion strains, locus YNL183C, strain NPR1, stronger effect = lower value): 0.934
normalized growth (S. cerevisiae deletion strains, locus YNL209W, strain ssb2, stronger effect = lower value): 0.791 (active)
normalized growth (S. cerevisiae deletion strains, locus YNL233W, strain BNI4, stronger effect = lower value): 0.937
normalized growth (S. cerevisiae deletion strains, locus YNL248C, strain rpa49, stronger effect = lower value): 0.814 (active)
normalized growth (S. cerevisiae deletion strains, locus YNL250W, strain rad50, stronger effect = lower value): 1.02
normalized growth (S. cerevisiae deletion strains, locus YNL271C, strain bni1, stronger effect = lower value): 0.995
normalized growth (S. cerevisiae deletion strains, locus YNL298W, strain CLA4, stronger effect = lower value): 0.928
normalized growth (S. cerevisiae deletion strains, locus YNL307C, strain MCK1, stronger effect = lower value): 0.798 (active)
normalized growth (S. cerevisiae deletion strains, locus YNL322C, strain KRE1 (second series), stronger effect = lower value): 1.03
normalized growth (S. cerevisiae deletion strains, locus YNL322C, strain KRE1, stronger effect = lower value): 1.01
normalized growth (S. cerevisiae deletion strains, locus YNR049C, strain mso1, stronger effect = lower value): 0.965
normalized growth (S. cerevisiae deletion strains, locus YNR052C, strain pop2, stronger effect = lower value): 0.936
normalized growth (S. cerevisiae deletion strains, locus YOL006C, strain TOP1, stronger effect = lower value): 0.332 (active)
normalized growth (S. cerevisiae deletion strains, locus YOL012C, strain htz1): 1.24
normalized growth (S. cerevisiae deletion strains, locus YOL147C, strain pex11, stronger effect = lower value): 0.982
normalized growth (S. cerevisiae deletion strains, locus YOR001W, strain rrp6, stronger effect = lower value): 0.753 (active)
normalized growth (S. cerevisiae deletion strains, locus YOR061W, strain CKA2, stronger effect = lower value): 0.995
normalized growth (S. cerevisiae deletion strains, locus YOR069W, strain VPS5, stronger effect = lower value): 0.998
normalized growth (S. cerevisiae deletion strains, locus YOR070C, strain gyp1, stronger effect = lower value): 0.774 (active)
normalized growth (S. cerevisiae deletion strains, locus YOR080W, strain dia2, stronger effect = lower value): 0.967
normalized growth (S. cerevisiae deletion strains, locus YOR083W, strain WHI5, stronger effect = lower value): 0.784 (active)
normalized growth (S. cerevisiae deletion strains, locus YOR106W, strain vam3, stronger effect = lower value): 0.563 (active)
normalized growth (S. cerevisiae deletion strains, locus YOR136W, strain idh2, stronger effect = lower value): 1.01
normalized growth (S. cerevisiae deletion strains, locus YOR144C, strain elg1, stronger effect = lower value): 1.01
normalized growth (S. cerevisiae deletion strains, locus YOR184W, strain ser1, stronger effect = lower value): 1.02
normalized growth (S. cerevisiae deletion strains, locus YOR231W, strain MKK1, stronger effect = lower value): 0.942
normalized growth (S. cerevisiae deletion strains, locus YOR265W, strain rbl2, stronger effect = lower value): 0.903 (active)
normalized growth (S. cerevisiae deletion strains, locus YOR270C, strain vph1, stronger effect = lower value): 0.243 (active)
normalized growth (S. cerevisiae deletion strains, locus YOR290C, strain snf2, stronger effect = lower value): 0.782 (active)
normalized growth (S. cerevisiae deletion strains, locus YOR316C, strain cot1, stronger effect = lower value): 1.02
normalized growth (S. cerevisiae deletion strains, locus YPL051W, strain arl3, stronger effect = lower value): 0.554 (active)
normalized growth (S. cerevisiae deletion strains, locus YPL055C, strain LGE1, stronger effect = lower value): 0.934
normalized growth (S. cerevisiae deletion strains, locus YPL078C, strain atp4, stronger effect = lower value): 0.741 (active)
normalized growth (S. cerevisiae deletion strains, locus YPL106C, strain sse1, stronger effect = lower value): 0.978
normalized growth (S. cerevisiae deletion strains, locus YPL240C, strain hsp82, stronger effect = lower value): 0.849 (active)
normalized growth (S. cerevisiae deletion strains, locus YPL241C, strain CIN2, stronger effect = lower value): 0.998
normalized growth (S. cerevisiae deletion strains, locus YPL256C, strain CLN2, stronger effect = lower value): 0.962
normalized growth (S. cerevisiae deletion strains, locus YPR119W, strain clb2, stronger effect = lower value): 1.02
normalized growth (S. cerevisiae deletion strains, locus YPR141C, strain kar3, stronger effect = lower value): 1.04
normalized growth (S. cerevisiae deletion strains, locus YPR163C, strain tif3, stronger effect = lower value): 0.952
normalized growth (S. cerevisiae deletion strains, locus YPR167C, strain met16, stronger effect = lower value): 1.02
normalized growth (S. cerevisiae deletion strains, strain wtn01, stronger effect = lower value): 0.964
normalized growth (S. cerevisiae strains, strain wild type, stronger effect = lower value): 0.987
